Each structure is given as a SMILES string. Values without a mark were called inactive.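 Rule for the calls: active = inhibition at or above 50% relative to wild type and mutant plate controls; inactive = inhibition below 50%.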

For orientation: inhibition means the change of the read-out against control, counted positive when it falls.

The assay in a line: loss of swimming-algae plug formation – whole organism, Chlamydomonas reinhardtii, WT vs cilia-less mutant, absorbance, 96-well, primary screen (AID 463189).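 Note: 0% = wild type cc124 cells in DMSO and 100% = ciliumless bld1 mutant cells.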 The conditions noted are these: Chlamydomonas reinhardtii gravitaxis, OD600 absorbance, 2 days; at 10 µM; hits give high values.
`NCCCC(=O)O`: the inhibition is -6.87%.

In the case of `Cc1cc(NC(=O)Nc2ccc3c(ccn3C)c2)sn1`, the inhibition is 5.1%.

Take `CN=C(NC#N)Nc1ccc(C2=NNC(=O)CC2C)cc1` (centres undefined): the inhibition is -4.34%.

`CC(C)(Oc1ccc(C2CC2(Cl)Cl)cc1)C(=O)O` (centres undefined): the inhibition was 1.41%.

In the case of `c1ccc(C2CN3CCSC3=N2)cc1` (centres undefined), the inhibition was 45.3%.

Regarding `CN1C(C)(C)CCCC1(C)C`, the inhibition is 7.18%.

In the case of `O=C(O)/C(=C/c1c(C(=O)O)[nH]c2cc(Cl)cc(Cl)c12)c1ccccc1`, the inhibition is -3.38%.

`O=C(O)C1CN(CCCP(=O)(O)O)CCN1` (centres undefined): the inhibition is -0.924%.

For `Cc1nc(N=Nc2cc(S(=O)(=O)O)c3cc([N+](=O)[O-])cc(S(=O)(=O)O)c3c2)c(COP(=O)(O)O)c(C=O)c1O`, the inhibition was 0.765%.

Turning to `Cn1c(=O)c2[nH]c(-c3ccc(S(=O)(=O)O)cc3)nc2n(C)c1=O`, the inhibition is -2.33%.

Regarding `NCCCCC(=O)O`, the inhibition is 9.64%.

Consider `C[C@]12C=CC(=O)C=C1CC[C@@H]1C2=CC[C@]2(C)[C@@H](C(=O)CN3CCN(c4cc(N5CCCC5)nc(N5CCCC5)n4)CC3)CC[C@@H]12`, for which the inhibition is 3%.

For `Clc1ccc(N2CCN(Cc3c[nH]c4ncccc34)CC2)cc1`, the inhibition is 5.9%.

In the case of `CNC(=O)[C@H]1O[C@@H](n2cnc3c(NCc4cccc(I)c4)ncnc32)C(O)[C@H]1O` (some centres undefined), the inhibition is 1.77%.

Turning to `NCCC1CCCC(CCN)N1` (centres undefined), the inhibition was 5.08%.

As to `CC(C)N(CCC(=O)c1ccc2ccccc2c1)Cc1ccccc1`, the inhibition was 10.3%.

Turning to `CSC(=N)N`, the inhibition was 7.24%.

For the compound `C=CC(N)CCC(=O)O` (centres undefined), the inhibition is -6.67%.

Take `CC(C)C[C@H](NC(=O)[C@@H](O)[C@H](N)Cc1ccccc1)C(=O)O`: the inhibition is 3.44%.

In the case of `CN(C)CC[C@@H](c1ccc(Br)cc1)c1ccccn1`, the inhibition is 15%.

As to `CC(C)C(=O)Nc1ccc([N+](=O)[O-])c(C(F)(F)F)c1`, the inhibition is -17.5%.

Turning to `O=c1[nH]c2cc(Cl)ccc2c(O)c1-c1ccc(Oc2ccccc2)cc1`, the inhibition was 5.4%.

`NC(N)=N[C@@H](CCC(=O)O)C(=O)O`: the inhibition was 2.13%.

Consider `N[C@H](CCC(=O)NCS(=O)(=O)O)C(=O)O`, for which the inhibition is 4.82%.

Take `COc1cc2ncnc(Nc3cccc(Cl)c3)c2cc1OC`: the inhibition was -7.15%.

On to `Cc1c(CC(C)(C)C(=O)O)n(Cc2ccc(Cl)cc2)c2ccc(F)cc12`, for which the inhibition is 1.93%.

`Nc1ncn([C@@H]2O[C@H](CO)[C@@H](O)[C@H]2O)c(=O)n1`: the inhibition is 3.22%.

As for `CCn1cc(C(=O)O)c(=O)c2ccc(Cc3ccccc3)nc21`, the inhibition was 6.19%.

On to `CCCCCCCCCCCCCCCCCCNC(=O)OCC(COP(=O)([O-])OCC[n+]1ccsc1)OC` (centres undefined), for which the inhibition is 7%.

For the compound `C[C@](N)(Cc1ccc(O)cc1)C(=O)O`, the inhibition is 6.91%.

With `COc1ccccc1OCC(O)CN1CCN(CC(=O)Nc2c(C)cccc2C)CC1` (centres undefined), the inhibition is 8.13%.

Consider `Cn1cnc2c(NC3CCCC3)ncnc21`, for which the inhibition was 0.556%.

For the compound `CN1C2CCC1CC(NC(=O)c1nn(C)c3ccccc13)C2` (centres undefined), the inhibition is 10.7%.

As for `O=Nc1ccc2oc(=O)ccc2c1`, the inhibition was -9.21%.

For the compound `CC(C)C[C@H](N)CSSC[C@@H](N)CC(C)C`, the inhibition was 6.54%.

On to `C[N+]1(CCCCC[N+]2(C)CCCC2)CCCC1`, for which the inhibition is -4.7%.

For `OC[C@H]1O[C@@H](n2cnc3c(N[C@H]4CC5CCC4C5)ncnc32)[C@H](O)[C@@H]1O` (some centres undefined), the inhibition is 2.84%.

On to `C[C@@H](CN1CCC(Cc2ccccc2)CC1)[C@@H](O)c1ccc(O)cc1`, for which the inhibition was 10.4%.

As to `C1CCc2nnnn2CC1`, the inhibition was 5.68%.

The record behind these values is PubChem BioAssay.
